High-throughput results from PubChem BioAssay.
Abeta rescue: A-beta toxicity reversal in yeast | yeast expressing A-beta42, growth rescue, OD600, 48 h; response scale: 0% DMSO, 100% iron-clioquinol control | Potency, µM (series often up to 46.1 µM), most hits filed as activators | actives 0.063% (n = 410,000); further: nearly all actives have a fitted effect of over 55% in size
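Growth rescue measured by 600 nm absorbance after 48 h yeast culture at 30 C with compound. Values normalized between DMSO and an equimolar ferric chloride plus clioquinol control.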
aSyn yeast inh: inhibitors of alpha-synuclein toxicity in yeast | Potency, µM (highest dose often 46.1 µM), usual class: activators | AID 652106 | Yeast expressing alpha-synuclein, growth rescue, BacTiter-Glo, 24 h | actives 0.14% (n = 370,000); further: nearly all actives have a fitted effect of over 65% in size
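Rescue of yeast growth: cells expressing toxic alpha-synuclein, induced in galactose at OD600 0.02, incubated with compound 24 h at 30 C. ATP luminescence quantified growth; inhibitors of toxicity appear as activators.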
FUS yeast rescue: rescues growth of FUS-expressing yeast; S. cerevisiae FUS-expressing, growth rescue, OD600, 24 h; Potency, µM (doses to about 76.6 µM), usual class: activators; actives 0.24% (n = 390,000); AID 1347120; further: nearly all actives have a fitted effect of over 55% in size
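Galactose (2%) drives FUS expression in yeast precultured in raffinose; seeding density OD 0.005. Test compounds incubated 24hr at 30C and 99% humidity before absorbance at 600 nm was measured.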
TDP-43 yeast inh: inhibitors of TDP-43 toxicity in yeast | TDP-43 expressing yeast growth rescue, BacTiter-Glo, 24 h | Potency, µM (top dose mostly 46.1 µM), most hits filed as activators | actives 1.8% (n = 410,000) | AID 652104; further: nearly all actives have a fitted effect of over 50% in size
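Yeast cells expressing TDP-43 under galactose induction are exposed to compounds for 24 hr at 30 deg C. BacTiter-Glo luminescence measures growth, so protective compounds score as activators.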
A number is an active result; - = inactive; ? = inconclusive; . = no result given; [ ] = remark or other dose. Shown are actives, neighbours in structure and some others; about 2.1% of the full set was active somewhere. The call rests on the fitted dose curve; in most records, active means well fitted curve in the direction sought with a large enough effect; inconclusive means small, poorly fitted or top-dose-only effect, or another doubt; inactive means no such curve, though single readings can be large; an effect the other way counts as inactive or inconclusive.

SMILES	Abeta rescue	aSyn yeast inh	FUS yeast rescue	TDP-43 yeast inh
Cc1cc(N2CCOCC2)n2ncc(-c3ccc(Cl)cc3)c2n1	-	-	-	-
CCOc1ccc(NC(=O)C2CCN(c3nnc(-n4c(C)ccc4C)s3)CC2)cc1	-	.	-	-
COc1ccc([C@H]2CC(=O)C=C(c3ccc4[nH]ccc4c3)C2)cc1OC	-	-	?	22µM
S=C(NCc1ccccc1)NCc1ccccc1Cl	13µM	-	-	?
O=c1oc(-c2cccs2)nc2sc3c(c12)CCCC3	-	-	-	-
Cc1ccccc1OCC(=O)NNC(=S)NC(=O)c1ccco1	?	?	-	7.1µM
Cc1c(C(=O)N2CCN(S(=O)(=O)c3cc(F)ccc3F)CC2)oc2ccccc12	-	-	-	14.1µM
C1=Nc2ccccc2/C1=C/c1c[nH]c2ccccc12	.	-	.	.
COc1ccc(CN2C(=O)CCCC2(C)c2nnnn2-c2ccc3c(c2)OCCO3)cc1 (configuration not stated)	.	.	-	.
Cc1ccc(NC(=S)Nc2cccnc2)c(S(=O)(=O)N2CCCCC2)c1	-	-	35µM	-
COc1ccc(NC(=S)Nc2cccc([N+](=O)[O-])c2)cc1	-	-	-	?
Cc1cccc(NC(=O)c2cc([N+](=O)[O-])ccc2Cl)c1O	-	-	-	22.4µM
O=C(c1ccncc1)N1CCN(c2cc(-c3ccccc3)nc3cc(-c4cccc(Cl)c4)nn23)CC1	-	?	-	?
Cc1cc(Oc2ccc(N)cn2)cc(C)c1Cl	-	-	-	-[1.82 µM]
CCCOc1ccc(N2C(=O)CC(N(Cc3ccccc3)N=O)C2=O)cc1 (configuration not stated)	-	-	-	20µM
Oc1ccc(Cl)cc1N=Nc1ccccc1	-	-	-	-
O=C(NCCc1csc(-c2cccc(F)c2)n1)c1ccc(Br)o1	-	.	-	31.6µM
CC1(C)OC(=O)C2(Cc3cc([N+](=O)[O-])ccc3N3CCCCCC32)C(=O)O1 (configuration not stated)	.	-	.	.
COc1ccc(CCNC(=O)c2ccc(CSc3ccc(Cl)cc3)o2)cc1OC	.	.	?	33µM
O=C(N/N=C/c1cccc2cccnc12)c1ccccc1O	?	22µM	-	-
COc1ccc2c(c1)CO[C@H]([C@H](O)CO)[C@H]2/C=C/c1ccccc1	.	.	-	.
O=C1CCC[C@H]2C[C@H](NCc3ccc(F)cc3F)CC[C@]23CCCN13	.	.	-	.
COc1ccc([C@H]2CC(=O)C=C(c3ccccc3)C2)cc1	?	-	-	18µM
CCOC(=O)Cc1csc(NC(=O)COc2ccc3ccccc3c2)n1	?	-	-	13µM
Cc1ccc(S(=O)(=O)N2CCN(c3nc(-n4ccnn4)nc4ccccc34)CC2)cc1	.	-	.	.
SMILES	Abeta rescue	aSyn yeast inh	FUS yeast rescue	TDP-43 yeast inh
CC(=O)CSc1nc(-c2ccccc2)c(-c2ccccc2)o1	-	-	-	16µM
Cc1ccccc1Cc1c(C)nc2nc(SCC(=O)NCCc3ccc(Cl)cc3)nn2c1C	-	.	-	32µM
O=C(Nc1ccc2c(c1)OCO2)c1cc(C2CCCCN2C(=O)c2ccc3ccccc3c2)on1 (configuration not stated)	-	-	35µM	-
O=C(c1cn(-c2ccc(Cl)c(Cl)c2)nn1)C1CC1	-	-	-	8.9µM
Cc1ccc2c(c1)-c1c(cnn1CC(=O)N1CCN(c3ccccc3F)CC1)CO2	-	.	-	20µM
O=C(Oc1c(Cl)cc(Cl)c2cccnc12)c1cccc([N+](=O)[O-])c1	-	?	-	2µM
CC(=O)Oc1ccc2c(=O)oc(-c3ccccc3C)nc2c1	-	-	-	14µM
Cc1c(CC(=O)N2CCN(C(=O)C3COc4ccccc4O3)CC2)c(=O)oc2cc(O)cc(O)c12 (configuration not stated)	-	-	18µM	-
Nc1nc2ccc(Cl)cc2o1	-	?	.	-
COc1ccc(-c2coc3c(C(=O)NC4CCCCC4)cccc23)c(C)c1	-	-	-	-
O=C(Nc1ccc2nc(SCC(=O)N3CCOCC3)sc2c1)c1ccccc1Cl	-	.	-	-
CCCc1nc(SCC(=O)Nc2nc3c(s2)CCCC3)c2ccccc2n1	-	-	?	-
CC1Nc2ncnc(N3CCN(c4ccccc4)CC3)c2N(Cc2ccc(Cl)cc2)C1=O (configuration not stated)	-	?	20µM	?
Cc1csc(NC(=O)CCCc2cccs2)n1	-	-	-	-[9.22 µM]
c1ccc2nc3c(nc2c1)[nH]c1ccccc13	-	-	-	7.08µM
COc1ccc(-c2nc(CSCC(=O)N3CCN(c4cccc(C)c4)C(C)C3)c(C)o2)cc1OC (configuration not stated)	-	-	?	22.4µM
O=C1C=C(c2cc3ccccc3s2)C[C@@H](c2ccc(F)cc2)C1	-	-	-	18µM
CCOC(=O)c1ccc(NC2c3ccccc3C(=O)N2c2ccc(C)cn2)cc1 (configuration not stated)	-	3.98µM	-	-
O=[N+]([O-])c1ccc(/C=N/Nc2nc(N3CCCCC3)nc(N3CCCCC3)n2)cc1	-	-	-	-
Cc1ccc(-c2nc3cc(N)ccc3o2)cc1	-	-	-	-
Cc1ccc(C(c2sc3nc(-c4ccco4)nn3c2O)N2CCN(Cc3ccccc3)CC2)cc1 (configuration not stated)	-	.	-	-
O=C(CNS(=O)(=O)c1ccccc1)N1CCN(c2ccccn2)CC1	.	.	-	.
COc1ccc(/C=C/C(=O)NC(=S)NNC(=O)c2ccco2)cc1	7.1µM	-	-	?
COc1ccc(OC)c(C2C(C(=O)c3ccc(C)o3)=C(O)C(=O)N2c2cc(C)on2)c1 (configuration not stated)	-	-	32µM	-
O=c1cc(COc2ccc(Cl)c(Cl)c2)nc2sccn12	-	-	-	-
SMILES	Abeta rescue	aSyn yeast inh	FUS yeast rescue	TDP-43 yeast inh
OC(Cc1ccc2ccccc2n1)c1ccccc1 (configuration not stated)	.	-	.	.
COc1ccc(NC(=O)c2cc(S(=O)(=O)NCC3COc4ccccc4O3)ccc2F)cc1 (configuration not stated)	-	-	?	35µM
Cc1ccc(C(=O)OCc2nnc(-c3ccccc3)o2)o1	-	-	-	17.8µM
Cc1cc(Br)ccc1NC(=O)COC(=O)c1ccccc1OCC(=O)N(C)C	.	-	.	.
CCSc1ccc(-c2cc(NC=O)c3ncc(-c4cccc(C(=O)N(C)C)c4)n3c2)cc1	-	-	25µM	-
COc1ccc(-c2cc(-c3ccccc3)nc3ncnn23)cc1	-	-	-	14.1µM
O=C1C=C(c2ccc(F)nc2)C[C@@H](c2ccc3c(c2)OCO3)C1	-	-	-	13µM
CC1(C(=O)Nc2nc3ccccc3s2)CC1(Br)Br (configuration not stated)	?	-	-	10µM
O=C(Cn1nnc(-c2ccccc2F)n1)Nc1ccc(F)cc1F	.	.	-	.
N#Cc1cccc2c1-c1ccccc1/C2=N/NC(N)=O	-	-	-	-
COc1ccc([C@H]2CC(=O)C=C(c3ccc4cc[nH]c4c3)C2)cc1	-	-	-	25µM
Cc1ccc(F)cc1C(=O)N(Cc1ccccn1)CC1CCCO1 (configuration not stated)	.	.	-	.
N#Cc1cccc(NC(=O)OCCN2C(=O)CCC23CCC(c2ccc(Cl)cc2)CC3)c1 (configuration not stated)	.	.	-	.
COc1ccc(N(C(=O)c2snc(C(N)=O)c2N)C(C(=O)NCc2ccc(F)cc2)c2ccc(O)cc2)cc1 (configuration not stated)	-	-	28µM	-
Cc1cccc(N2CCN(C(=O)c3cccs3)CC2)c1C	-	-	-	5.6µM
